# Screening results as filed in PubChem BioAssay.
# TTR transcr act – TTR transcription activation, primary screen. 1.3% of 92,000 active. SH-SY5Y TTR promoter Gaussia luciferase, luminescence; 100% = recombinant luciferase protein wells. activation, % at 16.7 µM. AID 1117267;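 active = activation above the mean of all tested compounds plus 3 SD, cut at about 9.5% in these data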;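 also: cells exposed to compounds for one day before reading; 0% = median of all test compound wells on the plate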
# HuH7 TTR inh – decreases TTR transcription in HuH7 cells in activator counter-screen; shares compounds with TTR transcr act; HuH7 TTR promoter-Gaussia luciferase reporter, luminescence; inhibition, % at 16.7 µM; 4% of 1,100 active; AID 1117279;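 active = average inhibition above the solvent-only control wells' mean plus 3 SD, cut at about 15% in these data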;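 also: 0% = cells with DMSO only and 100% = cells with inhibitor control FD; inhibitors lower well luminescence so higher value means more inhibition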
# TTR up confirm – confirmation of human transthyretin transcription activators. SHSY5Y TTR promoter Gaussia luciferase, luminescence; 100% = purified Lucia enzyme wells, no cells. activation, % at 16.7 µM. shares compounds with TTR transcr act. 1,100 tested, under 10 active. AID 1117280;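 active = mean activation above a set limit taken from the earlier primary screen, cut at about 11% in these data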;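 also: 0% = DMSO-treated cells and 100% = recombinant Lucia luciferase without cells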
# The depositor's hits bear a star; ! = not confirmed by another sample. The entries come from a sample that favours hits as a whole.
SMILES,TTR transcr act,others
COc1cc(-c2noc(CCCC(=O)NCc3ccccc3)n2)cc(OC)c1OC,1,
Brc1cc(-c2ccccc2)nc(-c2ccccc2)n1,0,
CCOC(=O)[C@@H]1CSCCS(=O)(=O)N1C(=O)[C@H](CCSC)NC(=O)OC(C)(C)C,4,
COc1ccc(-c2cc(=O)c3c(C)cc(O)cc3o2)cc1,-2,
OC(CNCCNc1ncccc1C(F)(F)F)Cn1ccc2ccccc21 (stereo not drawn),-1,
COC(=O)[C@]12C[C@H](CC(=O)N3CCC(c4ccccc4)CC3)C(=O)N(Cc3ccc(Cl)cc3Cl)C1=C[C@H](C1CCCC1)O[C@@H]2C,-1,
COc1ccc(CC(=O)N2CCN=C2SC)cc1OC,1,
O=C(Cc1cc(=O)[nH][nH]1)N/N=C/c1cccc(Cl)c1Cl,23*!,HuH7 TTR inh=-13;TTR up confirm=0
CC(C)CN1CCNC(=O)C1CC(=O)NCCc1cnn(-c2ccccc2)c1 (stereo not drawn),13*,HuH7 TTR inh=-12;TTR up confirm=-1
NC(=O)c1nsc(C(=O)N(Cc2cccnc2)C(C(=O)NC2CCCC2)c2ccc(F)cc2)c1N (stereo not drawn),0,
COC(=O)[C@@]12CCCCC=C1N(CCc1ccc(Cl)cc1)C(=O)[C@H]2CC(=O)NCc1ccc(C)o1,0,
C[C@H](CO)N1C[C@H](C)[C@@H](CN(C)S(=O)(=O)c2ccc3ccccc3c2)OCc2cn(nn2)CCCC1=O,0,
O=C(c1ccccc1)N(Cc1nc2ccccc2c(=O)[nH]1)C1CCCC1,0,
Cc1cccc(Cn2cc(COC(=O)Nc3ccc(F)cc3)nn2)c1,-1,
Cc1ccc2nc(SCC(=O)N3CCN(c4ccccc4)CC3)[nH]c2c1,0,
CNCCCNC(=O)c1ccc(/C=N/O)nc1,-1,
O=C(c1ccco1)N1CCN(C(c2ccc(F)cc2)c2nnnn2CC2CCCO2)CC1 (stereo not drawn),11*,HuH7 TTR inh=-6;TTR up confirm=0
COc1ccccc1NC(=O)OC1CC2CC1[C@H]1CCCCN1[C@H]2Cc1ccccc1 (stereo partly drawn),0,
C=CCn1c(-c2ccccc2)nc(=S)c2c1CCCC2,11*,HuH7 TTR inh=3;TTR up confirm=0
COC(=O)CNC(=O)CN1C(=O)N(c2cccc(Cl)c2)C(N(O)C(=O)Nc2cccc(Cl)c2)C1(C)C (stereo not drawn),10*,HuH7 TTR inh=-5;TTR up confirm=-1
CCOC(=O)[C@@]12CCC3=C1N(CCC3)C(=O)[C@H](CC(=O)NCc1cccs1)C2,0,
Cc1ccccc1CN1CCCCC(NC(=O)c2cccc(C(F)(F)F)c2)C1=O (stereo not drawn),-1,
COc1ccccc1CNC(=O)Cn1cc(Br)ccc1=O,0,
O=C(Nc1ccc(F)cc1)OC1CC2CC1[C@H]1CCCCN1[C@H]2Cc1ccccc1 (stereo partly drawn),4,
CCOC(=O)N1CCN(C2CCCN(C(=O)c3ccccc3SC)C2)CC1 (stereo not drawn),1,
SMILES,TTR transcr act,others
CC(=O)c1cccc(NC(=O)C2Cc3c(-c4ccccc4)ccnc3O2)c1 (stereo not drawn),-1,
COC(=O)[C@@]12CCCCC=C1N(CCc1ccc(Cl)cc1)C(=O)[C@H]2CC(=O)NCC12CC3CC(CC(C3)C1)C2,-1,
O=C(Nc1ccc(F)cc1)OCc1cn(Cc2ccccc2F)nn1,0,
CSc1nc(NCC(C)C)nc(N2CCOCC2)n1,15*,HuH7 TTR inh=-3;TTR up confirm=0
C/C(=N\NC(=O)c1ccc(N(C)C)cc1)c1cccnc1,0,
Cc1cc(C)n(CC(=O)c2ccccc2)c(=O)c1C#N,16*,HuH7 TTR inh=-7;TTR up confirm=0
COc1ccc(/C=N/N2CCOCC2)cc1Cn1nc(C)c([N+](=O)[O-])c1C,9,
Cc1cnc(C(=O)OCC(=O)N(CC(C)C)C2CCS(=O)(=O)C2)cn1 (stereo not drawn),0,
C/C(=N/NS(=O)(=O)c1ccc(Cl)cc1)c1ccncc1,4,
O=C(Cc1ccc2c(c1)OCO2)N1CCC(n2nc(-c3ccccc3)oc2=O)CC1,-1,
CCN1C(=O)[C@@H]2[C@H](C1=O)[C@@H]1C(=O)Nc3ccccc3C(=O)N1[C@@H]2c1ccc(OC)cc1,11*,HuH7 TTR inh=-12;TTR up confirm=0
CC(=O)c1ccc(NC(=O)CSCC(=O)Nc2ccc3ccccc3c2)cc1,11*,HuH7 TTR inh=-26;TTR up confirm=4
CCCCCCCCN1C(=O)[C@@H](CC(=O)NCC23CC4CC(CC(C4)C2)C3)C[C@@]2(C(=O)OC)C1=C[C@H](C(C)C)O[C@@H]2C1CC1,1,
OC(COC(c1ccc(Cl)cc1)c1ccc(Cl)cc1)CN1CCN(c2ccccn2)CC1 (stereo not drawn),0,
CC(=O)N(Cc1ccco1)C1(C(=O)NC2CCCCC2)CCCCC1,10*,
COc1ccc(CNC(=O)O[C@H]2CC[C@@]34CCCN3C(=O)CCC[C@H]4C2)cc1,2,
Cc1nn2c(-c3ccccc3)c(-c3ccccc3)nc2[nH]c1=O,-1,
O=C(Nc1ccccc1)NC1CCCCCCC1,-1,
CCOC(=O)c1nc(N/N=C/c2ccccc2)sc1Br,6,
CCOC(=O)c1ccccc1NC(=O)C(C)Oc1ccccc1 (stereo not drawn),-2,
O=P(c1ccccc1)(c1ccccc1)c1cnc2ccccn12,2,
O=C(NCCN1CCOCC1)c1cc(-c2ccc(F)cc2)on1,4,
COC(=O)[C@@H](CC(C)C)CP(=O)(OC)[C@@H](C)NC(=O)OCc1ccccc1 (stereo partly drawn),0,
O=C(CO/N=C/c1ccc(Cl)cc1Cl)NNC(=O)c1ccc(Cl)cc1Cl,0,
COC(=O)c1cccc(Cn2ccc3ccc(-c4ccc5ccn(C(=O)c6ccc(C)cc6)c5c4)cc32)c1,-2,
SMILES,TTR transcr act,others
Cc1cc2nc(-c3ccccc3)c(Cc3cccc(Cl)c3)n2c(C)c1Br,-2,
CC(=NCc1ccccc1)C1=C(O)COC1=O,-4,
CN1C(=O)CSc2ccc(NC(=O)N3CCc4ccccc43)cc21,-4,
Cc1ccc(Nc2n[nH]c(=S)s2)cc1F,4,
COc1cccc(N(C)C(=O)[C@@H](C)[C@@H](O)c2ccc(Cl)cc2)c1,2,
O=C(Nc1nc2ncccn2c1-c1ccccc1)c1ccc(F)cc1,0,
CCn1cc(CNC(=O)CC2C(=O)NCCN2CC(c2ccccc2)c2ccccc2)cn1 (stereo not drawn),2,
COC(=O)[C@]12C[C@H](CC(=O)NCc3ccc(OC)c(OC)c3)C(=O)N(Cc3cccc4ccccc34)C1=C[C@H](C1CCCC1)O[C@@H]2C,-3,
CC(C)(C)C(=O)N1CCC(O)(CS(=O)(=O)Cc2ccccc2Cl)CC1,5,
O=C(CSc1nnc2ccccn12)NCCc1ccc(Cl)cc1,1,
C[C@@H]1CCN(C2CC2)S(=O)(=O)c2ccc(N3CC[C@H](O)C3)cc2O1,0,
Cc1ccc(-c2nn(-c3ccccc3)cc2NC(=O)c2ccccc2)cc1,13*,HuH7 TTR inh=1;TTR up confirm=-1
COc1ccc(C(=O)NCC(=O)OCC(=O)NCCC2=CCCCC2)cc1,0,
CCN1C(=O)[C@H]2[C@H]3CN=C(SCC(=O)c4ccccc4)N3[C@@](C)(C(=O)OC)[C@H]2C1=O,13*,HuH7 TTR inh=-3;TTR up confirm=0
COc1ccc(CSc2nncn2C)cc1F,-2,
COc1ccc(CC(=O)Nc2cccc(-c3csc(C)n3)c2)cc1,-1,
Cc1cccn2cc(-c3ccc(S(=O)(=O)N4CCOCC4)cc3)nc12,0,
COC(=O)[C@]12C[C@H](CC(=O)NCc3cccc(C(F)(F)F)c3)C(=O)N(Cc3ccco3)C1=C[C@H](C1CCCC1)O[C@@H]2C,0,
O=C(NC1CCCCN(Cc2cccc(Cl)c2)C1=O)c1c(F)cccc1F (stereo not drawn),-1,
